Bioassay records deposited in PubChem BioAssay by Johns Hopkins Ion Channel Center.
KCNQ2 block: inhibitors of rat KCNQ2 potassium channel. O88943. CHO-K1 KCNQ2, FluxOR thallium flux, 20 min; stronger effect = lower value. B-score at 10 µM. 310,000 compounds, 1.1% hits. AID 2156;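 active = fluorescence ratio B-score at most minus 3 library SDs, with starting brightness B-score within 2 library SDs, cut at about -5.5 in these data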
Target sequence (O88943 whole entry, looked up): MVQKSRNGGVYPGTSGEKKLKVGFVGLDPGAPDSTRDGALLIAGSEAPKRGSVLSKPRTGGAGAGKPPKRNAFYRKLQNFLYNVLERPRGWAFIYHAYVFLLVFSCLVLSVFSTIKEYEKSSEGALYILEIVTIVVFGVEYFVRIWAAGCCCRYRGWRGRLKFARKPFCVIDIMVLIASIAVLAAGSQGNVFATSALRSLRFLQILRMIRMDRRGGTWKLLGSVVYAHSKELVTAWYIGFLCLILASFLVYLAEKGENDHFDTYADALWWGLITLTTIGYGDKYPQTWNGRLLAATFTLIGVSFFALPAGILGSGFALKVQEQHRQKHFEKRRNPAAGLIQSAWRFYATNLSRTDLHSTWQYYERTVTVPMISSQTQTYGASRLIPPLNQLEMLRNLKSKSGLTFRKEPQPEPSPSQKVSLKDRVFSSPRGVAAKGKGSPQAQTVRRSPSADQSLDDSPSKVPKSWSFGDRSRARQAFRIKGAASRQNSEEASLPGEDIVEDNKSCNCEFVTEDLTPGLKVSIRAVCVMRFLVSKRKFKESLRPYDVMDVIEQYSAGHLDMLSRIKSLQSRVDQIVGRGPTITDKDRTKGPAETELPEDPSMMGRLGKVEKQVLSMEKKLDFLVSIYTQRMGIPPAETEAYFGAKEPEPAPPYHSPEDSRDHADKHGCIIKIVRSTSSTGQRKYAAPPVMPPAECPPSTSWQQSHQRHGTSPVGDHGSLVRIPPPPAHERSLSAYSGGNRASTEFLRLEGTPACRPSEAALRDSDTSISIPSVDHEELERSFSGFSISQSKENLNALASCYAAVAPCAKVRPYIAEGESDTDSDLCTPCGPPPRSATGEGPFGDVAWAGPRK
KCNQ2 pot: potentiators of rat KCNQ2 potassium channel; O88943; CHO-K1 KCNQ2, FluxOR thallium flux fluorescence; stronger effect = higher value; B-score at 10 µM; 310,000 compounds, 0.54% hits; AID 2239;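 active = fluorescence ratio B-score at least 3 SD of library B-scores, with initial fluorescence B-score within 3 of them, cut at about 5.3 in these data; same plate scores as AID 2156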;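 also: B-score of peak minus minimum over baseline fluorescence ratio after K+ and Tl+ stimulus; positive B-score means potentiation of KCNQ2 with more thallium influx and brighter signal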
A number is an active result; i = inactive; nt = not tested or not shown. Hits are enriched below; roughly 1.6% of the tested compounds scored in any of these assays.

SMILES	KCNQ2 block	KCNQ2 pot
Cn1cc(C(=O)CCl)c2ccccc21	i	i
COc1cccc(Oc2ccc3nnc(C(F)(F)F)n3n2)c1	i	nt
O=C(Nc1ccccc1)NN(C(=O)CCl)c1ccccc1	i	i
Cn1c(N2C(=O)CC(Cc3ccccc3)C2=O)nc2ccccc21 (configuration not stated)	i	nt
O=C(/C=N/O)Nc1ccc2sc3ccccc3c2c1	i	i
Brc1cccc(CN2CCCCCC2)c1	i	i
COc1cccc(CNc2ccc3[nH]c(=O)[nH]c3c2)c1OCc1ccc(F)cc1	i	i
CCOC(=O)c1cc2c(=O)n3ccccc3nc2n(CCCOC)c1=NC(=O)C(C)(C)C	i	i
Cc1ccc2cc3c(N)[nH]nc3nc2c1	i	i
O=C(CN1C(=O)COc2ccccc21)N(Cc1ccccc1)Cc1ccccn1	-6.1	i
CCOC(=O)N1CCN(CC(O)COc2ccccc2C(C)C)CC1 (configuration not stated)	i	i
COCCN1C(=O)/C(=C/c2ccc(Oc3ccc([N+](=O)[O-])cn3)c(OC)c2)SC1=Nc1ccccc1	-6.9	i
COCn1c(-c2cccc(Br)c2)nc2ccccc21	-5.9	i
CCOC(=O)N1CCN(S(=O)(=O)c2c(C)nc3sccn3c2=O)CC1	i	i
CC(C)(C)NC(=O)CCN(/N=C/c1ccccc1O)C1=NS(=O)(=O)c2ccccc21	i	i
O=C(NC1CCCCC1)C(c1cccs1)N(C(=O)Cc1c[nH]c2ccccc12)c1ccc(F)cc1 (configuration not stated)	-6.76	i
O=S(=O)(c1ccc(Cl)cc1)N1CCN=C1SCc1cccc(Cl)c1	i	nt
Cc1ccc2nc(-c3ccccc3)cc(C(=O)NCC(c3ccco3)N(C)C)c2c1 (configuration not stated)	-5.8	i
Nc1ccc(Sc2ccc([N+](=O)[O-])cc2)cc1	i	i
COc1ccc(C(CNC(=O)c2oc3ccc(C)cc3c2C)N2CCCCC2)cc1 (configuration not stated)	i	nt
O=C(CN(Cc1ccccc1F)S(=O)(=O)c1ccc(Cl)cc1)NCCC1=CCCCC1	i	nt
Cc1nc(Cl)c(C(=O)NC(=O)NCc2ccccc2)c(C)c1Cl	i	i
CC(C)C1Cc2c(sc(NC(=S)NC(=O)c3ccccc3)c2C#N)CO1 (configuration not stated)	i	i
CCOC(=O)c1ccccc1NS(=O)(=O)c1ccc(C)cc1	i	nt
CN(CC1CCCN(CCc2cccc(C(F)(F)F)c2)C1)C(=O)c1cc2ccccc2o1 (configuration not stated)	-6.97	i
SMILES	KCNQ2 block	KCNQ2 pot
COc1ccccc1CNC(=S)Nc1ccc(S(N)(=O)=O)cc1	i	nt
CCOc1ccc(NS(=O)(=O)c2csc(C(N)=O)c2)cc1	i	nt
COc1ccccc1-c1cc(C(=O)N2CCCc3ccccc32)no1	-6	i
Cn1nnc2c[n+](CC(=O)c3ccc(Cl)cc3)cc(Br)c21	-6.1	i
COc1ccc([C@H]2[C@H]3C=CC[C@@H](C)[C@@H]3C(=O)N2Cc2ccccc2)cc1Cl	i	nt
COc1ccccc1C(=O)NCC(c1ccco1)N1CCc2ccccc21 (configuration not stated)	-6.3	i
COc1ccccc1NC(=O)C(CC(C)C)NC(=O)C1CCCCC1 (configuration not stated)	i	nt
COc1ccc(Cl)cc1C(=O)Nc1ccccc1N1CCN(C)CC1	i	nt
c1ccc(Cn2c(CNc3nc4ccccc4n3CCN3CCCCC3)nc3ccccc32)cc1	-7.29	i
O=C1OC(c2ccccc2)=C/C1=C/N1CCCCC1	i	nt
CCCCOC(=O)CSC1=C(C#N)C(c2ccccc2OCC)C(C#N)C(=O)N1 (configuration not stated)	i	7.1
O=C(NCC1(c2ccccc2)CCCC1)C(=O)NCC1(c2ccccc2)CCCC1	i	nt
COC(OC)c1ccc(C#N)c(SCc2ccc(C)cc2)n1	i	nt
C[C@@H]1CC=C[C@H]2[C@H]1C(=O)N(Cc1ccccc1)[C@H]2c1ccc(C(F)(F)F)cc1	i	nt
Cc1ccc(CNC(=S)NC2CCC(C(C)(C)C)CC2)cc1 (configuration not stated)	-6.86	i
CCOC(=O)CC1(NC(=O)c2cc(COc3cccc(OC)c3)on2)CCCCC1	-7	i
O=C(COC(=O)c1cc(=O)[nH]c2ccccc12)Nc1nc(-c2ccccc2)cs1	i	nt
N#CC1=C(c2ccc(-c3ccccc3)cc2)COC1=O	-5.65	i
Cc1nn(-c2ccc(Cl)cc2)c(Cl)c1/C=N/NC(=O)c1ccc(NS(=O)(=O)c2cccs2)cc1	i	nt
O=C(O)c1ccccc1Nc1ccnc(C(F)(F)F)c1	i	nt
CN1CCN(c2ccc(Cl)cc2NC(=O)/C=C/c2ccc(F)cc2)CC1	-5.6	i
COc1ccc(C(C(=O)NC2CCCC2)N(C(=O)c2csnn2)C2CCCC2)cc1 (configuration not stated)	i	nt
